# Screens: PubChem BioAssay, several laboratories
# tim10-1 inh: growth inhibitors of tim10-1 mutant yeast | inhibition, % at 20 µM | AID 463190 | S. cerevisiae tim10-1 ts strain growth, BacTiter-Glo, 24 h | hit rate 2.2% among 330,000;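 active = inhibition of at least 40%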;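 note: mutant grown at 25 °C; 0% = DMSO wells with yeast and 100% = wells holding no yeast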
# TIM10 inh: growth inhibitors of TIM10 yeast strain. S. cerevisiae TIM10 strain growth, BacTiter-Glo luminescence, 24 h. inhibition, % at 10 µM. hit rate 1.4% among 330,000. AID 463195;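 active = inhibition of 40% or more at the single tested concentration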;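 note: wild-type TIM10 isogenic control strain grown at permissive 25 °C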
# tim23-1 inh: tim23-1 yeast growth inhibition | S. cerevisiae tim23-1 growth, BacTiter-Glo luminescence, 24 h | inhibition, % at 20 µM | hit rate 1.3% among 330,000 | AID 463212;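 active = growth inhibition of the mutant yeast at or above 50%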;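 note: temperature-sensitive mutant grown at 25 °C; plate controls were DMSO-treated mutant yeast for no effect and medium wells lacking yeast for full effect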
# NLRP3 yeast inh: blocks the NALP3 inflammasome reconstituted in yeast. Yeast reconstituted NLRP3/ASC/caspase-1, beta-gal luminescence, 24 h. inhibition, % at 10 µM. hit rate 0.39% among 330,000;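 active = inhibition of 50% or more; inactive = inhibition below 50%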;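 note: plate controls were induced DMSO wells for no effect and uninduced yeast grown without galactose for full effect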
# PfHsp90 set2: inhibits growth of yeast expressing Plasmodium falciparum Hsp90 | inhibition, % at 9.4 µM | hit rate 0.32% among 310,000 | S. cerevisiae expressing PfHsp90, BacTiter-Glo ATP, 48 h; yeast lacking PDR1 and PDR3 efflux regulators;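 active = every replicate shows inhibition above about 80%, whatever the replicate mean, limit read from the data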;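 note: 0% = DMSO neutral controls and 100% = 20 µM radicicol positive controls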
# tim10-1 conf: tim10-1 yeast growth inhibition, confirmed. shares compounds with tim10-1 inh. S. cerevisiae tim10-1 ts strain growth, BacTiter-Glo, 24 h. inhibition, % at 20 µM. hit rate 56% among 7,400;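 active = inhibition of yeast growth at or above a set limit in either of two repeat tests at 20 µM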;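 note: tim10-1 mutant grown at permissive 25 °C to find synthetic lethal compounds; 0% = DMSO yeast wells and 100% = medium wells without yeast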
# TIM10 conf: confirmation of TIM10 yeast growth inhibitors; shares compounds with TIM10 inh; S. cerevisiae tim10 strain growth, BacTiter-Glo luminescence, 24 h; inhibition, % at 10 µM; hit rate 63% among 4,600; AID 463215;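 active = inhibition of yeast growth at or above a set limit in either of two replicates at 10 µM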;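 note: this counterscreen used the strain with wild-type TIM10; 0% = yeast with DMSO and 100% = medium wells lacking yeast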
# tim23-1 confirm: confirmation of tim23-1 mutant yeast growth inhibitors. shares compounds with tim23-1 inh. S. cerevisiae tim23-1 growth, BacTiter-Glo luminescence, 24 h. inhibition, % at 20 µM. hit rate 83% among 4,400;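 active = inhibition above about 39% in either of two replicate wells at 20 µM, limit read from the data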;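 note: temperature-sensitive tim23-1 mutant grown at 25 °C; 0% = DMSO wells with yeast and 100% = medium wells without yeast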
# The depositor's hits bear a star; / = no result given. Most compounds without a hit are left out; they make up all but 3.7% or so of the library.
SMILES,tim10-1 inh,TIM10 inh,tim23-1 inh,NLRP3 yeast inh,PfHsp90 set2,tim10-1 conf,TIM10 conf,tim23-1 confirm
O=C(NCCCCc1ccccc1)C1CC(c2ccc(C(F)(F)F)cc2)=NO1 (centres undefined),-1,-7,4,13,-5,/,/,/
CO/N=C(\c1ccccc1)c1cccnc1,1,-3,5,11,15,/,/,/
O=C(O)c1ccc(Cn2cc(/C=C\[N+](=O)[O-])c3ccccc32)o1,-9,11,8,13,-7,/,/,/
CC(C)C[C@H]1CN=C(Nc2ccccc2)N1CC1CCC(C(C)(C)C)CC1 (some centres undefined),43*,42*,50,33,-1,32*,42*,/
CCOC(=O)N1CCN(c2nnc(-c3ccc(C)cc3)c3ccccc23)CC1,52*,26,61*,1,8,34*,/,48*
COc1oc(C(=O)NC2CCCCC2)c(-c2ccc(Cl)cc2)c1S(=O)(=O)c1ccccc1,/,/,/,/,-26,/,/,/
COc1cccc(C(=S)N2CCOCC2)c1OS(=O)(=O)c1ccc(Cl)cc1,32,5,23,4,13,/,/,/
COc1cccc(CNC(=O)COC(=O)c2nc(Cl)c(Cl)c(Cl)c2Cl)c1,56*,37,60*,-10,-9,46*,/,57*
CCOC(=O)C(Cc1ccnnc1)=NO,/,/,/,/,-33,/,/,/
CC(C)(C)C(=O)OC/C(N)=N/OC(=O)c1ccc(Cl)c(Cl)c1,63*,77*,84*,14,6,42*,86*,69*
Cc1ccccc1NS(=O)(=O)c1cc(C(=O)N2CCCC2)ccc1C,12,4,-2,-6,-2,/,/,/
COc1ccc(C/C(N)=N/OC(=O)COc2ccccc2C)cc1,51*,39,55*,10,-79,39*,/,41*
O=C(Nc1cccc(Br)c1)c1ccc(CN2CCc3ccccc3C2)cc1,44*,44*,63*,36,0,31*,38*,74*
N#Cc1nc(COc2ccccc2)oc1N1CCN(Cc2ccccc2)CC1,30,20,33,1,8,/,/,/
S=c1[nH]nc(C2CCCCC2)n1/N=C/C=C/c1ccccc1,54*,39,57*,24,-21,31,/,37
CCCn1c(=O)c(C(=O)NCc2ccccn2)c(O)c2ccccc21,41*,42*,60*,44,10,21,36*,57*
Cn1c(Cl)c(/C=N/OC(=O)c2ccccc2Cl)c2ccccc21,10,-3,11,30,-17,/,/,/
CCOc1ccccc1-c1nc(CN2CCN(C(=O)c3ccco3)CC2)c(C)o1,41*,16,39,1,12,22,/,/
O=C1CS(=O)(=O)N(Cc2cccc(F)c2)c2ccc(Br)cc21,48*,34,66*,29,-29,48*,/,-6
CCOC(=O)c1sc(NC(=O)c2c(C)nn(Cc3ccccc3)c2C)cc1C,43*,61*,50*,22,19,46*,-1,52*
N/C(=N\OC(=O)c1ccccc1Cl)c1ccc(Cl)cc1,53*,79*,81*,14,/,37*,82*,72*
Cc1c(NS(C)(=O)=O)cccc1-c1nc2cccnc2s1,-1,-7,17,24,1,/,/,/
CCc1ccc(NC(=O)C(=O)NCCN2CCN(S(=O)(=O)c3ccccc3)CC2)cc1,-14,-11,5,22,44,/,/,/
COc1ccc2c(c1)c1ccc3c(c1n2C)C(=O)C=CC3=O,47*,55*,68*,23,7,60*,93*,-19
Nc1nn2cc(-c3ccc(Br)cc3)nc2c2ccccc12,41*,59*,77*,10,-3,65*,65*,82*
SMILES,tim10-1 inh,TIM10 inh,tim23-1 inh,NLRP3 yeast inh,PfHsp90 set2,tim10-1 conf,TIM10 conf,tim23-1 confirm
O=C(Nc1ccc2c(c1)OCCO2)c1cnn(-c2ccccc2)n1,-31,7,32,23,2,/,/,/
O=C(c1ccc(Cn2c(=O)[nH]c3ccccc3c2=O)cc1)N1CCN(c2ccccn2)CC1,-4,2,-2,14,7,/,/,/
CCSc1nc2ccccc2n1C(=O)/C=C\c1ccc(OC)c(OC)c1,65*,52*,35,3,8,56*,-24,/
CC1CCCCC1NC(=S)Nc1ccc(SC(F)F)cc1 (centres undefined),66*,70*,53*,43,/,65*,64*,39
O=C(COCc1cc(-c2ccc3c(c2)OCO3)on1)N1CCN(c2ccccc2)CC1,15,18,31,17,-7,/,/,/
CC1CCN(C(=O)c2ccc([N+](=O)[O-])o2)CC1,41*,6,56*,37,-8,40*,/,58*
Cc1cccc(Cn2nnc3c2C(=O)c2ccccc2C3=O)c1,42*,52*,31,-4,-35,27,33*,/
COc1ccc(CCNc2oc(-c3ccco3)nc2C#N)cc1,42*,52*,64*,42,-13,-5,37*,68*
Cc1ccc(Sc2ncccc2[N+](=O)[O-])cc1,8,-18,6,-9,-2,/,/,/
Cc1ccc2oc(C(=O)N(Cc3ccc(N(C)C)cc3)CC3CCCO3)c(C)c2c1 (centres undefined),40,1,37,8,-4,-11,/,/
O=C(Nc1nc2ccccc2s1)C1CCCO1 (centres undefined),16,7,9,30,-5,/,/,/
CCCCn1nc(C(=O)NCc2ccccc2CN2CCCC2)c2ccccc2c1=O,2,13,-3,16,-15,/,/,/
O=C(Nc1cccc2ncccc12)c1ccco1,6,-8,9,1,20,/,/,/
O=C(C=Cc1cccs1)c1ccc(Cl)s1,/,/,/,/,-6,/,/,/
Nc1ccc(C(=O)NCCCSc2ccccc2)cc1[N+](=O)[O-],-18,13,-7,27,6,/,/,/
CCC(=O)Nc1cccc(-c2csc(-c3ccccc3)n2)c1,40*,52*,55*,26,6,35*,-5,60*
COc1ccccc1/C=C/C(=O)OCC(=O)N1CCc2ccccc21,14,15,20,20,2,/,/,/
COc1cccc2oc3ccc(C#Cc4ccccn4)cc3c(=O)c12,41*,56*,75*,23,38,53*,38*,70*
CCOC(=O)N1C(=O)[C@](c2ccc(Cl)cc2)(C(C)C)N1C(=O)OCC,42*,39,61*,28,-16,42*,/,56*
Cc1ccc(S(=O)(=O)Nc2cccc(Cl)c2)cc1NC(=O)C1CC1,1,8,11,10,-1,/,/,/
